Inconclusive results are not listed. A number with no mark means an inactive call. The call rests on the fitted dose curve; in most records, active means well fitted curve in the direction sought with a large enough effect; inconclusive means small, poorly fitted or top-dose-only effect, or another doubt; inactive means no such curve, though single readings can be large or run the other way.
Test: qHTS screen for small molecules that inhibit ELG1-dependent DNA repair: SAR in Cell-Based Luciferin Counter Assay
Conditions: cell-based luciferase counter-screen, luminescence; series mostly up to 45.7 µM; activity change, negative = inhibition: at the top concentration
Summary of the method: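 Counterscreen: compounds pin-transferred into luciferin substrate reagent, then luciferase added; luminescence read on a CCD imager to flag luciferase inhibitors or enhancers.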

With `COc1cccc2oc(-c3ccccc3)cc(=O)c12` as the molecule, how does the “activity change, negative = inhibition” value read?
Its value is 68.4%.

With `COc1ccc(C2CC(c3c(O)cc(C)oc3=O)=NCCS2)c(OC)c1` (stereo not drawn) as the molecule, how does the “activity change, negative = inhibition” value read?
Its value is 82.9%.

For `CN(Cc1ccco1)c1ncnc2ccc(-c3cccc(Cl)c3)cc12`, which “activity change, negative = inhibition” value is on record?
The value was 15.3%.

For `CC(=O)Nc1sc2c(c1-c1nc3ccccc3s1)CCCNC2`, which “activity change, negative = inhibition” value is on record?
The value was -7.56%.

For `Cc1ccc2c(c1)C/C(=C/c1ccc(N(C)C)cc1)C2=O`, which “activity change, negative = inhibition” value is on record?
Its value is 70.2%.

With `CSc1ncnc2c1ncn2C1OC(CO)C(O)C1O` (stereo not drawn) as the molecule, how does the “activity change, negative = inhibition” value read?
Its value is -15.1%.

With `COc1ccc(C2=Nn3c(nnc3-c3ccccc3OC)SC2)cc1OC` as the molecule, how does the “activity change, negative = inhibition” value read?
Its value is 39.9%.

With `O=C(Nc1ccccn1)c1sc2ccc([N+](=O)[O-])cc2c1Cl` as the molecule, how does the “activity change, negative = inhibition” value read?
The value was 67.8%.

For `Cc1ccc2nc3sc(C(=O)NCc4ccco4)cc3cc2c1`, which “activity change, negative = inhibition” value is on record?
The value was 56.4%.

Which “activity change, negative = inhibition” value does the source give for `COc1ccccc1/C=C/c1nc2ccccc2o1` here?
Its value is 61.4%.

Which “activity change, negative = inhibition” value does the source give for `Cc1noc(C)c1-c1ccc2ncnc(NCc3ccc(F)c(F)c3)c2c1` here?
Its value is 73.8%.

With `COc1ccc(-c2cnc(-c3cccnc3)o2)cc1` as the molecule, how does the “activity change, negative = inhibition” value read?
Its value is 76%.

For `COc1cc2c(cc1OC)C1C(=O)c3c(cc4c(c3O)C=CC(C)(C)O4)OC1CO2` (stereo not drawn), which “activity change, negative = inhibition” value is on record?
The value was -5.64%.

Which “activity change, negative = inhibition” value does the source give for `COc1ccc(-c2coc3cc(O)cc(O)c3c2=O)cc1` here?
The value was 76.9%.

Which “activity change, negative = inhibition” value does the source give for `CN(C)c1cccc(-c2ccnc(N3CCC(C(N)=O)CC3)n2)c1` here?
Its value is 98.7%.

Which “activity change, negative = inhibition” value does the source give for `O=C(COc1ccccc1Cl)Nc1ccc(-c2nc3ccccc3s2)cc1` here?
Its value is 22.3%.

For `Cc1cc2ncc(-c3ccccc3)nc2cc1C`, which “activity change, negative = inhibition” value is on record?
Its value is 69.2%.

With `O=C1/C(=C/c2ccc(O)c(O)c2)Oc2ccccc21` as the molecule, how does the “activity change, negative = inhibition” value read?
Its value is 74.8%.
